Test results reported in the supplement of paper PMC11732987, “Enantioselective OTUD7B fragment discovery through chemoproteomics screening and high-throughput optimisation” (Communications Chemistry, 2025).

Key:
Experiment in all cases: log2 ratio of Biotin-Ahx-Ub-VS probe labelling (fragment/DMSO); higher = less target engagement (more negative = stronger competition), active = hit call of the paper (q ≤ 0.05, log2 ratio ≤ -1)
Settings in all cases: compound concentration: 200 uM; treatment time: 3 h
[1] = target: USP34 (UniProt Q70CQ2)
USP34, sequence (Q70CQ2 whole entry, the tested form may be a part): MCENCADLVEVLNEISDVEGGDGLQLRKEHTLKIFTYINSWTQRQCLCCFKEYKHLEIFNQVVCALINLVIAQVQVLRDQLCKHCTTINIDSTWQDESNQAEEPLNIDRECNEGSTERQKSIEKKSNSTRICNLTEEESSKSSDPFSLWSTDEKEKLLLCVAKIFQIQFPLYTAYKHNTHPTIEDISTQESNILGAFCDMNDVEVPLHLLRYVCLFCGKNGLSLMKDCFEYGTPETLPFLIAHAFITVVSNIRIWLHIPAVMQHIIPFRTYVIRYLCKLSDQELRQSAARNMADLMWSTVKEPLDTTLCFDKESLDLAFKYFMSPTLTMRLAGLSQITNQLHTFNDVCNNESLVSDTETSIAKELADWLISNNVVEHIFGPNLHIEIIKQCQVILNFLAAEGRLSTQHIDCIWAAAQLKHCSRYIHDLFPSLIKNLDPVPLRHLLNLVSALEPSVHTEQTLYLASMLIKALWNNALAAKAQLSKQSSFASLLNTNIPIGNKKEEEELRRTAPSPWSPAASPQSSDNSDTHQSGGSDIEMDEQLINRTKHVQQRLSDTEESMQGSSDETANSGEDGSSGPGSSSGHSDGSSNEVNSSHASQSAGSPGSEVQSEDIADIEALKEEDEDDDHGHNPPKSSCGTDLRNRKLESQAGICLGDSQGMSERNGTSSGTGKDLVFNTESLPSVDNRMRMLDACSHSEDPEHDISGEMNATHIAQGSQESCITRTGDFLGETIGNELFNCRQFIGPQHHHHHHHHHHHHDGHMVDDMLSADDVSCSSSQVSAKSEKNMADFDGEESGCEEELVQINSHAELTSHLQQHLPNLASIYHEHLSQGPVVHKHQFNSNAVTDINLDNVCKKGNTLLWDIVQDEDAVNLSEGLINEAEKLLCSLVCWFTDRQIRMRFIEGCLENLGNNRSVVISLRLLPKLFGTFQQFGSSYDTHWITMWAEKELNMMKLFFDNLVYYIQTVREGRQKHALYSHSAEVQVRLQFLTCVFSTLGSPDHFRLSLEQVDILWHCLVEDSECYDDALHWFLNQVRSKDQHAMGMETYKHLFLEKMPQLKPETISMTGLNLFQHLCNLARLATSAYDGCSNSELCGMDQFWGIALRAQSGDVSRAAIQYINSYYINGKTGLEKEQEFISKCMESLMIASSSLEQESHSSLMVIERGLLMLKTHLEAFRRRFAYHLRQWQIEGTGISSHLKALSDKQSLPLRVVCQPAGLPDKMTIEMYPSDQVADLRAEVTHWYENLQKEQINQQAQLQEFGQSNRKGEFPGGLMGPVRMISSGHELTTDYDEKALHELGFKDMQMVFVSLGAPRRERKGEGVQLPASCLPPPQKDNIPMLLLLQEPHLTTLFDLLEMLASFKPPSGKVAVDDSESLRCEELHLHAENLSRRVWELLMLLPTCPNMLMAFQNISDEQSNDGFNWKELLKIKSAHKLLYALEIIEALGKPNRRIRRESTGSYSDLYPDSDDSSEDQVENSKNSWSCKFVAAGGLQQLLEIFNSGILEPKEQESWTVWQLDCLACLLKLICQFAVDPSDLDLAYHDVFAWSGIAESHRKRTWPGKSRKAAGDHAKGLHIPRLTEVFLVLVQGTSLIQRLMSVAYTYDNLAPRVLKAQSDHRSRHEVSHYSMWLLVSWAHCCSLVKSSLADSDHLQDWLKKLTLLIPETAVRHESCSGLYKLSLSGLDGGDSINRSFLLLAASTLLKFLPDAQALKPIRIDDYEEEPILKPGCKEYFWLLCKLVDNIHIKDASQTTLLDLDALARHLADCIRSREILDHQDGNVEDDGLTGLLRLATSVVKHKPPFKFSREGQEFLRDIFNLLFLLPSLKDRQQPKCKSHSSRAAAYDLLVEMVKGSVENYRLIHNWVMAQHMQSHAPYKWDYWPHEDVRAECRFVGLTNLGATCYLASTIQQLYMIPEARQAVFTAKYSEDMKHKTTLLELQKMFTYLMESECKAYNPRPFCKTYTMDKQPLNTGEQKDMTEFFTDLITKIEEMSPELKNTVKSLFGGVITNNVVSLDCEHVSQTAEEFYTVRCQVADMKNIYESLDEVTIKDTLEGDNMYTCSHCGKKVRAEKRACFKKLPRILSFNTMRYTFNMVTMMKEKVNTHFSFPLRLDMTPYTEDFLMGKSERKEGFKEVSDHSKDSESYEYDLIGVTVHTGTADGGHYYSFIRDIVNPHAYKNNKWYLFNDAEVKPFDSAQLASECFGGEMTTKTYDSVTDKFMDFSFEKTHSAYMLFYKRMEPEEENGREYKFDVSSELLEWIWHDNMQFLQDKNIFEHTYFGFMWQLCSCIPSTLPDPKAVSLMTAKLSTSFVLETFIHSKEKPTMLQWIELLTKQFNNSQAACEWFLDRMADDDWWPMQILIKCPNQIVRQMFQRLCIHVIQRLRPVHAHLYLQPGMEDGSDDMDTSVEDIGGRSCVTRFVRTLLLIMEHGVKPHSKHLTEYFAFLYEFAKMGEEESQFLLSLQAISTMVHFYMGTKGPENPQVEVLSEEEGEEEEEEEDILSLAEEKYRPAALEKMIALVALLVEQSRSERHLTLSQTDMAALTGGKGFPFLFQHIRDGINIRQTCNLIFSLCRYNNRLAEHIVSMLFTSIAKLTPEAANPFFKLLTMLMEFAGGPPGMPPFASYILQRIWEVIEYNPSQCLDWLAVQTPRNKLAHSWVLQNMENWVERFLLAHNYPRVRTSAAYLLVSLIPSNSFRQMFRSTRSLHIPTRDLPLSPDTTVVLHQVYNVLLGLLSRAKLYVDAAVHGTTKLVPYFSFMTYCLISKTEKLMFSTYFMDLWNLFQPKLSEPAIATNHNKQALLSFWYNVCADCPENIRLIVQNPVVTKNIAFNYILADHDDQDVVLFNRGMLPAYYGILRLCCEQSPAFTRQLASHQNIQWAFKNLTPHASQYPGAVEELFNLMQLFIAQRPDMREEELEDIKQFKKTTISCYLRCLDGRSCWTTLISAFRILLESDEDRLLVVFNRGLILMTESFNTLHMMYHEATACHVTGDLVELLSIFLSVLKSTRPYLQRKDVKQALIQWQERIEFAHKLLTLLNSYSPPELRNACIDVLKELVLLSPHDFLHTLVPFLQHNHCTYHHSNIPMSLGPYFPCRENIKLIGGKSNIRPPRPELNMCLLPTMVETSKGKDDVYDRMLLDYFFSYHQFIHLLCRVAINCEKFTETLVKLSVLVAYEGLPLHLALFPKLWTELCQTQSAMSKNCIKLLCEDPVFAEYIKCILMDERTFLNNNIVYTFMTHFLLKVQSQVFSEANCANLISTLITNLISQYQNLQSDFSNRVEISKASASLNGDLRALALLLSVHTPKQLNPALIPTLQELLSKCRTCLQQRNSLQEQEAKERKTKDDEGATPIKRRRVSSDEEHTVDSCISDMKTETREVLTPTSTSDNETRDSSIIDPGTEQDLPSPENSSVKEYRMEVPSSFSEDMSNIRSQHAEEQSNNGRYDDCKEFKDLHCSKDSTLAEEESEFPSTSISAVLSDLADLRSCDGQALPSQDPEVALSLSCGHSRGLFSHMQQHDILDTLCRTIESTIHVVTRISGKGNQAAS
Method in brief: (§1)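 HEK293T lysate, 495 µg per sample in Tris/CHAPS/IGEPAL buffer with protease inhibitors, was treated in triplicate with fragment at 200 µM or vehicle for 3 h and then with Biotin-Ahx-Ub-VS at 0.5 µM final for 1 h. Labelled DUBs were NeutrAvidin-enriched, digested with LysC and trypsin, and run by diaPASEF LC-MS/MS. Spectronaut label-free quantities were global-median-normalised, and values are average log2 fragment/vehicle ratios by unpaired t-test on proteins with ≥2 unique peptides.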

[2] = target: T1, USP36 (UniProt Q9P275)
T1 sequence (whole entry): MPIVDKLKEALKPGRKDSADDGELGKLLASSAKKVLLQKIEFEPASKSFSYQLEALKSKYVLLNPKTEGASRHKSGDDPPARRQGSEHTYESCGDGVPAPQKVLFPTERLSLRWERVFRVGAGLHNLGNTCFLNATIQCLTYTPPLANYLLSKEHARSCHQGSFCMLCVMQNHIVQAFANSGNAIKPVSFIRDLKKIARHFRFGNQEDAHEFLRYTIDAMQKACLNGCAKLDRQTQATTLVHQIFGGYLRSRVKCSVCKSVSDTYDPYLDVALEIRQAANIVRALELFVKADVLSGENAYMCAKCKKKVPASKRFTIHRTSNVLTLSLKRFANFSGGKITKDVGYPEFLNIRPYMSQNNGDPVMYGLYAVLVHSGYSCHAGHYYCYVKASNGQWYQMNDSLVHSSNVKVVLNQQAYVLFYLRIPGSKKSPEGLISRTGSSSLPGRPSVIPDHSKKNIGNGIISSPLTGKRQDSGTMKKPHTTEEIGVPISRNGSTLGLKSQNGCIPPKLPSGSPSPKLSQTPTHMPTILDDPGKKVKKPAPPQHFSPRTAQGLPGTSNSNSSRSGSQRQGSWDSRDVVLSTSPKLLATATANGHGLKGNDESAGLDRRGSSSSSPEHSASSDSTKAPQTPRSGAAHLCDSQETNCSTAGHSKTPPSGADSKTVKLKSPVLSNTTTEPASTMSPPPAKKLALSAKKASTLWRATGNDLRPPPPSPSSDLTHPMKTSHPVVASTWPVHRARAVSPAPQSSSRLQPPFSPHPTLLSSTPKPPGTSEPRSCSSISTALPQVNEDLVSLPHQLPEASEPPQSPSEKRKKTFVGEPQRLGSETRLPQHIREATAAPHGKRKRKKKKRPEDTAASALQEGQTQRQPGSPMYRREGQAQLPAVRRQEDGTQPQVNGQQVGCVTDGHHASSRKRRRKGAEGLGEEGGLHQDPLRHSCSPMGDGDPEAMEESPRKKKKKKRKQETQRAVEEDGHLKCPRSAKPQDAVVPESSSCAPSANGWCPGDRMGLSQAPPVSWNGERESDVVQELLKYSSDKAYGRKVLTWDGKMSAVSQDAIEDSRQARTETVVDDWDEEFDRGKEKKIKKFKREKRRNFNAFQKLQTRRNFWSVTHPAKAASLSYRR
Method in brief: as §1

[3] = target: T2, USP38 (UniProt Q8NB14)
T2 sequence (whole entry): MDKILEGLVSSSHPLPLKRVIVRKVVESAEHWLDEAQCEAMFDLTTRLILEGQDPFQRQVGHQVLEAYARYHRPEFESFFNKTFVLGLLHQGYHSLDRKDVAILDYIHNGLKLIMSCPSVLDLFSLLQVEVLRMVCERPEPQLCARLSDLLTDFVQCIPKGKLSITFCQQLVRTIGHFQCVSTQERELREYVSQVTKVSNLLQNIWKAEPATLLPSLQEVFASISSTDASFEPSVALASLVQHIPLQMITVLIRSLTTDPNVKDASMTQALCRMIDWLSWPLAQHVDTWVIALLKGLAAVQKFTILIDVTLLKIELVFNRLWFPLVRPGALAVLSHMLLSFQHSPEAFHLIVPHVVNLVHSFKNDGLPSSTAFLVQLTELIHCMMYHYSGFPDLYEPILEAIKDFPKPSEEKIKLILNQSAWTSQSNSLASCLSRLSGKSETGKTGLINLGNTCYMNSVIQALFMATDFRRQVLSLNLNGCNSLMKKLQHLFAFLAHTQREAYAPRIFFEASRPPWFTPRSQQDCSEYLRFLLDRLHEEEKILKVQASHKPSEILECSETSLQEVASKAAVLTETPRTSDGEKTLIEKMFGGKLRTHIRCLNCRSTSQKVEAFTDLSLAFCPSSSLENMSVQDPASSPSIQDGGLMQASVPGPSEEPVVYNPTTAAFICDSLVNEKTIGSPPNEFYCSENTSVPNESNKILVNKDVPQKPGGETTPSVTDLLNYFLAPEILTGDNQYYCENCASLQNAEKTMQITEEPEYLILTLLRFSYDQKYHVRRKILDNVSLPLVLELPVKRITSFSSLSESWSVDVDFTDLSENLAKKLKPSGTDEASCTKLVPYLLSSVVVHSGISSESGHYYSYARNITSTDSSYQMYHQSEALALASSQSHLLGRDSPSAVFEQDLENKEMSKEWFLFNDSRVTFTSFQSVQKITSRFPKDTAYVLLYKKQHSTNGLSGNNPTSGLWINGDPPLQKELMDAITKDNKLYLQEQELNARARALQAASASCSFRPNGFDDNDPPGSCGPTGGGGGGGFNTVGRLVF
Method in brief: as §1

[4] = target: T3, USP39 (UniProt Q53GS9)
T3 sequence (whole entry): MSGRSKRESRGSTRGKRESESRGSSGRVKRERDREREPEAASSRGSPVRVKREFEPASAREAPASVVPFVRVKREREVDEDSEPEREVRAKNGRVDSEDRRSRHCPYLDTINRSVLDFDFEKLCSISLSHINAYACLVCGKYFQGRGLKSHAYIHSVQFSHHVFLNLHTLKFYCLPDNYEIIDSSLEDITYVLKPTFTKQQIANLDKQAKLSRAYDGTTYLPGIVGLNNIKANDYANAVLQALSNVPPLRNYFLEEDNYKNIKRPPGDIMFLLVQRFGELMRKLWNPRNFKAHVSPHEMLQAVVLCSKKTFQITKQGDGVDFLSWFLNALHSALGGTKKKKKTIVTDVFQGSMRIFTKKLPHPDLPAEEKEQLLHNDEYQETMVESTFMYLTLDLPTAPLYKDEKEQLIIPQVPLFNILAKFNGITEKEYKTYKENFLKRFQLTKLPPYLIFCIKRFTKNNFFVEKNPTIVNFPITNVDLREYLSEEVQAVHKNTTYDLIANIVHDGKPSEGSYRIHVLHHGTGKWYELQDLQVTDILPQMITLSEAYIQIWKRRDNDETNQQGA
Method in brief: as §1

[5] = target: T4, USP4 (UniProt Q13107)
T4 sequence (whole entry): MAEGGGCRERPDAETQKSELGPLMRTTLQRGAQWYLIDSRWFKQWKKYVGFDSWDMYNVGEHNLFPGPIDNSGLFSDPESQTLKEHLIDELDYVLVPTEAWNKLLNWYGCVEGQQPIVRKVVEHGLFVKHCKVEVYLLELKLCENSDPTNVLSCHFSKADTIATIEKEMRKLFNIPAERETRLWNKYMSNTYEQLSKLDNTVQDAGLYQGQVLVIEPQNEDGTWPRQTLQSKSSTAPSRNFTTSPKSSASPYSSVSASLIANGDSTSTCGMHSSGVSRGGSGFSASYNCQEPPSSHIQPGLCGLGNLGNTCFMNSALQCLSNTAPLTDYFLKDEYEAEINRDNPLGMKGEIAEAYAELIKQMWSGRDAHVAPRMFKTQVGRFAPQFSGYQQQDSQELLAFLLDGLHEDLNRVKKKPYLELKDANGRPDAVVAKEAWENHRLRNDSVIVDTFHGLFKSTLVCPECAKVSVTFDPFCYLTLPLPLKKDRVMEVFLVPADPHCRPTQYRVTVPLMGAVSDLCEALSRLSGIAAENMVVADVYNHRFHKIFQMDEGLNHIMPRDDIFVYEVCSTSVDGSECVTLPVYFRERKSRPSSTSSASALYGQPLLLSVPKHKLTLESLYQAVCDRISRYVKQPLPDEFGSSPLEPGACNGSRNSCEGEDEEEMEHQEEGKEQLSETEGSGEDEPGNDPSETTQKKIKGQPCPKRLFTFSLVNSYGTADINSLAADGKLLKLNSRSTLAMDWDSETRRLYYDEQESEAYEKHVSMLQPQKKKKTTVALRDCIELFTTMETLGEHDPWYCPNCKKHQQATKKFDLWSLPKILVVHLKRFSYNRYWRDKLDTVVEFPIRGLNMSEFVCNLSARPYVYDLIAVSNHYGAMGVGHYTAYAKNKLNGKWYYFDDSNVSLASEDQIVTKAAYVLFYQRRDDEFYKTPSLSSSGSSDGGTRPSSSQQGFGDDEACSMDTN
Method in brief: as §1

Measured: log2 ratio of Biotin-Ahx-Ub-VS probe labelling

CN1C(=O)c2ccc(NC(=O)CCl)cc2C1=O
inactive: [1] -0.233 | [2] 0.0568 | [3] -0.169 | [4] 0.16 | [5] -0.181
